Inconclusive results are not listed. Calls of active or inactive are those of the source. Calls follow the shape of the dose curve; as a rule, active = well fitted curve in the direction sought with a large enough effect; inconclusive = small, poorly fitted or top-dose-only effect, or another doubt; inactive = no such curve, though single readings can be large; an effect the other way counts as inactive or inconclusive.
Tests used:
[1] = test system: MCC-13; assay: qHTS assay to identify novel small-molecules to repurpose for Merkel cell carcinoma treatment (AID 1296009); conditions: MCC and control cell lines, CellTiter-Glo viability, 72 h; series mostly up to 46 µM; also: nearly all actives have a fitted effect of over 60% in size
Method in brief: (§1)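 72 hr, 37 degree celsius; NPC 8-pt / MIPE 11-pt dose response; compound pinned in DMSO; CellTiter-Glo, 10 min RT, luminescence; normalized to no-cell and DMSO controls.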

[2] = test system: MCC-26; assay: as above; conditions: MCC and control cell lines, CellTiter-Glo viability, 72 h; series mostly up to 46 µM
Method in brief: as §1

[3] = test system: MKL-1; assay: as above; conditions: MCC and control cell lines, CellTiter-Glo viability, 72 h; series mostly up to 46 µM
Method in brief: as §1

[4] = test system: MKL-2; assay: as above; conditions: MCC and control cell lines, CellTiter-Glo viability, 72 h; series mostly up to 46 µM
Method in brief: as §1

[5] = test system: NIH3T3; assay: as above; conditions: MCC and control cell lines, CellTiter-Glo viability, 72 h; at 44.8 µM (top of the series) unless noted
Method in brief: as §1

[6] = test system: UISO; assay: as above; conditions: MCC and control cell lines, CellTiter-Glo viability, 72 h; series mostly up to 46 µM
Method in brief: as §1

[7] = test system: WaGa; assay: as above; conditions: MCC and control cell lines, CellTiter-Glo viability, 72 h; series mostly up to 46 µM
Method in brief: as §1

[8] = test system: C33A; assay: Primary qHTS to identify gynecologic anti-cancer compounds using libraries of approved drugs and bioactive compounds (AID 1345084); conditions: Gynecologic cancer cell panel viability, ATPlite luminescence, 48 h; series mostly up to 57.5 µM; also: nearly all actives have a fitted effect of over 55% in size
Method in brief: (§2)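 Cytotoxicity screen measuring ATP content by luciferase luminescence. Each compound is applied at five concentrations for 48 h at 37 C with 5% CO2.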

[9] = test system: CAOV3; assay: as above; conditions: Gynecologic cancer cell panel viability, ATPlite luminescence, 48 h; series mostly up to 57.5 µM
Method in brief: as §2

[10] = test system: CASKI; assay: as above; conditions: Gynecologic cancer cell panel viability, ATPlite luminescence, 48 h; series mostly up to 57.5 µM
Method in brief: as §2

[11] = test system: Es-2; assay: as above; conditions: Gynecologic cancer cell panel viability, ATPlite luminescence, 48 h; series mostly up to 57.5 µM
Method in brief: as §2

[12] = test system: HeLa; assay: as above; conditions: Gynecologic cancer cell panel viability, ATPlite luminescence, 48 h; series mostly up to 57.5 µM
Method in brief: as §2

[13] = test system: Hek293T; assay: as above; conditions: Gynecologic cancer cell panel viability, ATPlite luminescence, 48 h, control line for the selectivity index; series mostly up to 57.5 µM
Method in brief: as §2

[14] = test system: JEG-3; assay: as above; conditions: Gynecologic cancer cell panel viability, ATPlite luminescence, 48 h; series mostly up to 57.5 µM
Method in brief: as §2

[15] = test system: OV90; assay: as above; conditions: Gynecologic cancer cell panel viability, ATPlite luminescence, 48 h; series mostly up to 57.5 µM
Method in brief: as §2

[16] = test system: PA-1; assay: as above; conditions: Gynecologic cancer cell panel viability, ATPlite luminescence, 48 h; series mostly up to 57.5 µM
Method in brief: as §2

[17] = test system: SKOV3; assay: as above; conditions: Gynecologic cancer cell panel viability, ATPlite luminescence, 48 h; series mostly up to 57.5 µM
Method in brief: as §2

[18] = test system: Tov-21-G; assay: as above; conditions: Gynecologic cancer cell panel viability, ATPlite luminescence, 48 h; series mostly up to 57.5 µM
Method in brief: as §2

[19] = test system: Tov112D; assay: as above; conditions: Gynecologic cancer cell panel viability, ATPlite luminescence, 48 h; series mostly up to 57.5 µM
Method in brief: as §2

[20] = Drug repurposing screens with cells derived from glioblastoma tumor samples (AID 1345199); conditions: GBM patient neurospheres viability, ATP luminescence, 48 h; also: nearly all actives have a fitted effect of over 40% in size
Method in brief: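 Four patient lines of CD133+ GBM neurospheres were screened at several concentrations; hits were retested in those lines plus three slower-growing GBM lines, using 48-hour treatment and ATP-based viability.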

[21] = at 45.9 µM (top of the series), tumour line B
[22] = at 45.9 µM (top of the series), tumour line D
% is scaled to controls: 0 for no effect and ±100 for the full control effect.

CCC(CC)(CNC(=O)CCCO)c1cccc(OC)c1
inactive: outcome [1] | Potency [2] | Potency [3] | Potency [4] | outcome [5] | Potency [6] | Potency [7] | Potency [8] | outcome [9] | outcome [10] | Potency [11] | Potency [12] | outcome [13] | outcome [14] | Potency [15] | Potency [16] | outcome [17] | Potency [18] | Potency [19]

CC(=O)C1CCOC1=O (centres undefined)
inactive: outcome [1] | Potency [2] | Potency [3] | Potency [4] | outcome [5] | Potency [6] | Potency [7] | Potency [8] | outcome [9] | outcome [10] | Potency [11] | Potency [12] | outcome [13] | outcome [14] | Potency [15] | Potency [16] | outcome [17] | Potency [18] | Potency [19]

C#CC(O)(C=CCl)CC (centres undefined)
inactive: outcome [1] | Potency [2] | Potency [3] | Potency [4] | outcome [5] | Potency [6] | Potency [7] | Potency [8] | outcome [9] | outcome [10] | Potency [11] | Potency [12] | outcome [13] | outcome [14] | Potency [15] | Potency [16] | outcome [17] | Potency [18] | Potency [19]

Nc1ccc([As](=O)(O)O)cc1
inactive: outcome [1] | Potency [2] | Potency [3] | Potency [4] | outcome [5] | Potency [6] | Potency [7] | Potency [8] | outcome [9] | outcome [10] | Potency [11] | Potency [12] | outcome [13] | outcome [14] | Potency [15] | Potency [16] | Potency [18] | Potency [19] | activity, negative = cell killing [20, 21] -5.35% | activity, negative = cell killing [20, 22] -5.12% | activity, negative = cell killing ([20]; at 46 µM (top of the series), tumour line A) -21.8%

CCc1cc2c(s1)-n1c(C)nnc1CN=C2c1ccccc1Cl
inactive: outcome [1] | Potency [2] | Potency [3] | Potency [4] | outcome [5] | Potency [6] | Potency [7] | Potency [8] | outcome [9] | outcome [10] | Potency [11] | Potency [12] | outcome [13] | outcome [14] | Potency [15] | Potency [16] | outcome [17] | Potency [18] | Potency [19] | activity, negative = cell killing [20, 21] -22.1% | activity, negative = cell killing [20, 22] -8.05%

CC[N+]1(CC)CCC(OC(=O)C(O)(c2ccccc2)c2ccccc2)C1 (centres undefined)
inactive: outcome [1] | Potency [2] | Potency [3] | Potency [4] | Potency [6] | Potency [7] | Potency [8] | outcome [9] | outcome [10] | Potency [11] | Potency [12] | outcome [13] | outcome [14] | Potency [15] | Potency [16] | outcome [17] | Potency [18] | Potency [19]

O=C(O)c1ccc(=O)[nH]c1
inactive: outcome [1] | Potency [2] | Potency [3] | Potency [4] | outcome [5] | Potency [6] | Potency [7] | Potency [8] | outcome [9] | outcome [10] | Potency [11] | Potency [12] | outcome [13] | Potency [15] | Potency [16] | Potency [18] | Potency [19]

Reference: PubChem BioAssay (NCATS)
